Laboratory results published in PubChem BioAssay AID1159580 (chemical genetic matrix, 2015).
The whole screen tested about 5,500 compounds, of which about 2,000 (36%) were called active. Inconclusive results (about 18%) are left out. Rule as the data show it: active = normalized growth mostly below about 0.91 (no sharp cut-off); inconclusive = no clear call, values can overlap the other calls; inactive = mostly above about 0.92. This is one part of the list.

Assay: chemical genetic growth profiling, strain panel (AID 1159580);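 also: tested at 20 µM; growth read once vehicle control cultures reached saturation at 30 °C; 1 = growth at the plate median or of vehicle wells; lower values mean less growth of the strain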
Conditions: growth OD

Measured: normalized growth

NC(Cn1ccc(=O)c(O)c1)C(=O)O (configuration not stated)
inactive: S. cerevisiae deletion strains, locus YJR075W, strain HOC1, hits give low values 1.01 | S. cerevisiae deletion strains, locus YKL009W, strain mrt4, hits give low values 1.01 | S. cerevisiae deletion strains, locus YKL068W, hits give low values 0.993 | S. cerevisiae deletion strains, locus YKL085W, strain MDH1 (second series), hits give low values 0.993 | S. cerevisiae deletion strains, locus YKL085W, strain MDH1, hits give low values 0.993 | S. cerevisiae deletion strains, locus YKL160W, strain elf1, hits give low values 1.04 | S. cerevisiae deletion strains, locus YKL190W, strain CNB1, hits give low values 1.01 | S. cerevisiae deletion strains, locus YKR001C, strain vps1, hits give low values 0.991 | S. cerevisiae deletion strains, locus YKR026C, strain gcn3, hits give low values 1.03 | S. cerevisiae deletion strains, locus YKR091W, strain srl3, hits give low values 1.01 | S. cerevisiae deletion strains, locus YLL001W, strain dnm1, hits give low values 0.981 | S. cerevisiae deletion strains, locus YLL026W, hits give low values 1.01 | S. cerevisiae deletion strains, locus YLL041C, strain sdh2, hits give low values 1.01 | S. cerevisiae deletion strains, locus YLR027C, strain aat2, hits give low values 1.01 | S. cerevisiae deletion strains, locus YLR039C, strain RIC1, hits give low values 1.04 | S. cerevisiae deletion strains, locus YLR058C, strain SHM2, hits give low values 1.01 | S. cerevisiae deletion strains, locus YLR102C, strain apc9, hits give low values 0.988 | S. cerevisiae deletion strains, locus YLR113W, strain HOG1, hits give low values 1.03 | S. cerevisiae deletion strains, locus YLR221C, strain rsa3, hits give low values 1 | S. cerevisiae deletion strains, locus YLR258W, strain gsy2, hits give low values 1.03 | S. cerevisiae deletion strains, locus YLR262C, strain YPT6 (second series), hits give low values 0.977 | S. cerevisiae deletion strains, locus YLR262C, strain YPT6, hits give low values 1.03 | S. cerevisiae deletion strains, locus YLR268W, strain sec22, hits give low values 0.962 | S. cerevisiae deletion strains, locus YLR320W, strain mms22, hits give low values 0.981 | S. cerevisiae deletion strains, locus YLR330W, strain CHS5, hits give low values 1.01 | S. cerevisiae deletion strains, locus YLR342W, strain FKS1 (second series), hits give low values 1.06 | S. cerevisiae deletion strains, locus YLR342W, strain FKS1, hits give low values 1.03 | S. cerevisiae deletion strains, locus YLR357W, strain rsc2, hits give low values 0.986 | S. cerevisiae deletion strains, locus YLR370C, strain arc18, hits give low values 1.03 | S. cerevisiae deletion strains, locus YLR371W, strain rom2, hits give low values 0.995 | S. cerevisiae deletion strains, locus YLR384C, strain iki3, hits give low values 1.03 | S. cerevisiae deletion strains, locus YLR418C, strain cdc73, hits give low values 0.994 | S. cerevisiae deletion strains, locus YML016C, strain PPZ1, hits give low values 1.02 | S. cerevisiae deletion strains, locus YML032C, strain rad52, hits give low values 0.965 | S. cerevisiae deletion strains, locus YML120C, strain ndi1, hits give low values 1.01 | S. cerevisiae deletion strains, locus YML124C, strain tub3, hits give low values 0.995 | S. cerevisiae deletion strains, locus YMR058W, strain fet3, hits give low values 1.01 | S. cerevisiae deletion strains, locus YMR078C, strain ctf18, hits give low values 0.982 | S. cerevisiae deletion strains, locus YMR125W, strain sto1, hits give low values 1.04 | S. cerevisiae deletion strains, locus YMR129W, hits give low values 1.01 | S. cerevisiae deletion strains, locus YMR205C, strain PFK2, hits give low values 1.01 | S. cerevisiae deletion strains, locus YMR223W, strain ubp8, hits give low values 1.01 | S. cerevisiae deletion strains, locus YMR231W, strain pep5, hits give low values 1.02 | S. cerevisiae deletion strains, locus YMR263W, strain SAP30, hits give low values 1.01 | S. cerevisiae deletion strains, locus YMR307W, strain GAS1, hits give low values 1.02 | S. cerevisiae deletion strains, locus YNL067W, strain RPL9B, hits give low values 1.01 | S. cerevisiae deletion strains, locus YNL071W, strain lat1, hits give low values 1.02 | S. cerevisiae deletion strains, locus YNL128W, strain TEP1, hits give low values 1.01 | S. cerevisiae deletion strains, locus YNL153C, strain GIM3, hits give low values 1.01 | S. cerevisiae deletion strains, locus YNL183C, strain NPR1, hits give low values 0.974 | S. cerevisiae deletion strains, locus YNL209W, strain ssb2, hits give low values 1.03 | S. cerevisiae deletion strains, locus YNL233W, strain BNI4, hits give low values 1.02 | S. cerevisiae deletion strains, locus YNL248C, strain rpa49, hits give low values 1.04 | S. cerevisiae deletion strains, locus YNL250W, strain rad50, hits give low values 0.978 | S. cerevisiae deletion strains, locus YNL271C, strain bni1, hits give low values 0.984 | S. cerevisiae deletion strains, locus YNL298W, strain CLA4, hits give low values 0.987 | S. cerevisiae deletion strains, locus YNL307C, strain MCK1, hits give low values 0.997 | S. cerevisiae deletion strains, locus YNL322C, strain KRE1 (second series), hits give low values 1.02 | S. cerevisiae deletion strains, locus YNL322C, strain KRE1, hits give low values 1.01 | S. cerevisiae deletion strains, locus YNR049C, strain mso1, hits give low values 1.02 | S. cerevisiae deletion strains, locus YNR052C, strain pop2, hits give low values 0.992 | S. cerevisiae deletion strains, locus YOL006C, strain TOP1, hits give low values 1.01 | S. cerevisiae deletion strains, locus YOL012C, strain htz1 0.622 | S. cerevisiae deletion strains, locus YOL147C, strain pex11, hits give low values 0.985 | S. cerevisiae deletion strains, locus YOR001W, strain rrp6, hits give low values 0.969 | S. cerevisiae deletion strains, locus YOR061W, strain CKA2, hits give low values 1.03 | S. cerevisiae deletion strains, locus YOR069W, strain VPS5, hits give low values 1.01 | S. cerevisiae deletion strains, locus YOR070C, strain gyp1, hits give low values 1.03 | S. cerevisiae deletion strains, locus YOR080W, strain dia2, hits give low values 1.01 | S. cerevisiae deletion strains, locus YOR083W, strain WHI5, hits give low values 0.982 | S. cerevisiae deletion strains, locus YOR106W, strain vam3, hits give low values 1.02 | S. cerevisiae deletion strains, locus YOR136W, strain idh2, hits give low values 0.996 | S. cerevisiae deletion strains, locus YOR144C, strain elg1, hits give low values 0.985 | S. cerevisiae deletion strains, locus YOR184W, strain ser1, hits give low values 0.99 | S. cerevisiae deletion strains, locus YOR231W, strain MKK1, hits give low values 1.02 | S. cerevisiae deletion strains, locus YOR265W, strain rbl2, hits give low values 1.02 | S. cerevisiae deletion strains, locus YOR270C, strain vph1, hits give low values 1.07 | S. cerevisiae deletion strains, locus YOR290C, strain snf2, hits give low values 1.04 | S. cerevisiae deletion strains, locus YOR316C, strain cot1, hits give low values 0.988 | S. cerevisiae deletion strains, locus YPL051W, strain arl3, hits give low values 1.03 | S. cerevisiae deletion strains, locus YPL055C, strain LGE1, hits give low values 1.05 | S. cerevisiae deletion strains, locus YPL078C, strain atp4, hits give low values 1.05 | S. cerevisiae deletion strains, locus YPL106C, strain sse1, hits give low values 1.02 | S. cerevisiae deletion strains, locus YPL240C, strain hsp82, hits give low values 1.01 | S. cerevisiae deletion strains, locus YPL241C, strain CIN2, hits give low values 1.01 | S. cerevisiae deletion strains, locus YPL256C, strain CLN2, hits give low values 1.03 | S. cerevisiae deletion strains, locus YPR119W, strain clb2, hits give low values 0.988 | S. cerevisiae deletion strains, locus YPR141C, strain kar3, hits give low values 0.993 | S. cerevisiae deletion strains, locus YPR163C, strain tif3, hits give low values 0.987 | S. cerevisiae deletion strains, locus YPR167C, strain met16, hits give low values 0.99 | S. cerevisiae deletion strains, strain wtn01, hits give low values 0.991 | S. cerevisiae strains, strain wild type, hits give low values 1.03
